In the library only some 10% were active in any assay of this set; here they are far more common.
HEK293 tox = cytotoxic compounds in HEK 293 cells. hit rate 6.6% among 94,000. Potency, µM (doses to about 115 µM), usual class: inhibitors. HEK 293 viability, ATP luminescence (CellTiter-Glo), 48-72 h. AID 1345083; note: nearly all actives have a fitted effect of over 60% in size
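ATP-coupled CellTiter-Glo luminescence served as viability read-out, recorded 10 min after reagent addition at room temperature. HEK 293 cells, 250 cells/well, had been incubated with pintool-transferred compound for 48 or 72 hr at 37 degree Celsius.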
GPT2 inhibitor = blocks human glutamate pyruvate transaminase 2. Potency, µM (series often up to 57.7 µM), actives largely listed as inhibitors. Recombinant GPT2, coupled pyruvate oxidase/HRP Amplex Red fluorescence. hit rate 0.25% among 100,000. Q8TD30. AID 1671188; note: nearly all actives have a fitted effect of over 60% in size
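Fluorescence read-out: pyruvate from GPT2 turnover coupled to pyruvate oxidase, HRP and Amplex Red (0.2mM ThPP, 0.2U/mL PO and HRP, 50uM Amplex final). Substrates 250uM a-KG, 2mM L-alanine; enzyme 10ng/uL; 30 min RT.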
3T3 cytotox = NIH 3T3 cell cytotoxicity | NIH 3T3 viability, CellTiter-Glo ATP luminescence, 48-72 h | Potency, µM (doses to about 96.7 µM), hits mostly inhibitors | hit rate 4.3% among 94,000; note: nearly all actives have a fitted effect of over 55% in size
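Cells were seeded at 400 per well, treated with pin-transferred compound, and kept 48 or 72 hr at 37 °C before CellTiter-Glo addition and luminescence imaging of cellular ATP.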
NPR1 antag = human Npr1 receptor antagonism | Potency, µM (titrated, usually from 46.3 µM), hits mostly inhibitors | AID 1347048 | HEK293 hNpr1 GloSensor cGMP, ANP-stimulated luminescence | hit rate 1.6% among 76,000; calls by dose curve; note: nearly all actives have a fitted effect of over 60% in size
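HEK293 cells stably expressing human Npr1 and cGMP GloSensor pGS-40F, loaded 2 h with 2% GloSensor reagent, given compound 30 min at room temperature. Luminescence read before and 20 min after 0.1 nM hNppA.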
FLuc inh = blocks purified firefly luciferase enzyme activity; Potency, µM (top dose mostly 115 µM), hits mostly inhibitors; purified P. pyralis luciferase, luminescence, biochemical; P08659; hit rate 2.5% among 76,000; note: nearly all actives have a fitted effect of over 65% in size
Target sequence (P08659 whole entry, looked up): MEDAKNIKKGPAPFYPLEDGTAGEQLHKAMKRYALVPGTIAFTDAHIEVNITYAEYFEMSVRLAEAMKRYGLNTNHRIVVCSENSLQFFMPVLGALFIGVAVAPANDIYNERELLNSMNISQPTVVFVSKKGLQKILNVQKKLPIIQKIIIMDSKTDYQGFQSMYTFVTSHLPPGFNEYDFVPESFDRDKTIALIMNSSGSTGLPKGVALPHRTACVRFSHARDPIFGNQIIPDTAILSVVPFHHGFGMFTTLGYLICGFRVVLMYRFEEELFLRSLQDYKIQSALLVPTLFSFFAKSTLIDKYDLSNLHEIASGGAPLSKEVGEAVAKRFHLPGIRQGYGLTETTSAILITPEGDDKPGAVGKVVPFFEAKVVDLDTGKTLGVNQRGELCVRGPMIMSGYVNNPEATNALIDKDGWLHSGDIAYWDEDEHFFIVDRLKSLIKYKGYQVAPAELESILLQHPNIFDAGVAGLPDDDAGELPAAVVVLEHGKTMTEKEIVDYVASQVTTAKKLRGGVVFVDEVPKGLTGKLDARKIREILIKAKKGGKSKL
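FLuc 10nM, D-luciferin 10uM, ATP 10uM, Mg acetate 10mM, Tris acetate pH 7.5, Tween/BSA; cpd qHTS; enzyme added last; CCD luminescence.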
Hits are given with their value; . = inactive; ? = inconclusive; / = not tested or not shown; ! = a repeat was not active; [ ] = another dose, or the depositor's remark. Unless noted, calls come from the whole dose curve; as a rule, active = well fitted curve in the direction sought with a large enough effect; inconclusive = small, poorly fitted or top-dose-only effect, or another doubt; inactive = no such curve, though single readings can be large; an effect the other way counts as inactive or inconclusive.

SMILES | HEK293 tox | GPT2 inhibitor | 3T3 cytotox | NPR1 antag | FLuc inh
COc1ccc(NC(=O)O[C@@H]2CO[C@H]3[C@@H]2OC[C@@H]3NS(=O)(=O)c2ccc(Cl)cc2)cc1 | . | . | ? | . | ?
Cn1c(C(=O)NCCc2ccccn2)nc2nc(-c3ccccc3)c(Cl)cc21 | ? | . | ? | . | 45µM
Cc1ccc(NC(=O)N2C[C@@H](F)C[C@H]2C(=O)N2CCc3ccccc3C2)cc1F | 40µM | . | 35µM | . | .
COc1cccc(-c2noc(Nc3cc(C)cc(C)c3)n2)c1OC | ? | . | ? | . | 20µM
O=C1COc2ccc(Nc3ccccc3)nc2CN1Cc1ccccc1 | ? | . | ? | . | .
Nc1cc(C(F)(F)F)ccc1S | / | 28µM | / | / | /
Cc1ccccc1C(=O)NC1CCN(Cc2cccc(-c3cccs3)c2)CC1 | ? | . | ? | / | /
Cn1nc(-c2nncn2CC2CC2)c2c1CCN(C(=O)c1n[nH]c3ccccc13)C2 | ? | . | . | . | .
O=C(C[C@@H]1CCNC[C@@H]1Cc1cc(CSc2ccccc2)on1)NCc1cccs1 | ? | . | ? | . | .
Cc1ccc(C(=O)N2CCC(CCC(=O)NCCc3c[nH]c4ccccc34)CC2)cc1 | ? | . | ? | . | 32µM
CCOC(=O)c1cccc(NC(=O)c2ccc3c(c2)N(CC)C2CCCCN2C3=O)c1 (stereo not given) | 39.8µM | . | 39.8µM | . | .
CCCN[C@H]1C[C@@H](Cc2cc(COc3ccccc3)on2)C1(C)C | ? | . | ? | . | .
CCN1CCN(CC(O)COc2cccc(CNC3(c4ccccc4)CC3)c2)CC1 (stereo not given) | 32µM | . | ? | . | .
COc1ccc(-c2cc(C[C@H]3CNCC[C@H]3CC(=O)N3CCN(c4ccccc4OC)CC3)no2)cc1 | ? | . | 14.1µM | . | .
CC(=O)NC1CCN(Cc2cccc(-c3cccc(C)c3)c2)CC1 | ? | . | 100µM | / | /
COc1ccc(NC(=O)Cc2c[nH]c3ncc(-c4cnn(C)c4)cc23)cn1 | . | . | 50.1µM | . | .
COc1ccc(N2CCN(c3cc(C4CC(N)C4)nc(N)n3)CC2(C)C)cc1 (stereo not given) | 22.4µM | .[11.5 µM] | 22.4µM | . | .
COc1ccccc1C(=O)N1C2CCCC1CC(=O)C2 | . | . | . | . | .
COc1ccc(-c2nnc(C[C@@H]3C[C@@H](C(C)C)[C@H](CO)C=C3C)o2)cc1 | 39.8µM | . | ? | . | .
COc1cccc(CN(C)C(C)c2cccs2)c1 (stereo not given) | . | . | . | . | .
COC[C@@H]1OC[C@@]2(C)C3CC[C@@H](O)[C@@H](CC(=O)NCc4ccc(F)cc4)[C@]3(C)CC[C@H]2O1 (stereo not given in full) | . | . | . | . | .
Cc1ccc(-n2c(C3CCN(C(=O)COc4ccc(Cl)cc4)CC3)n[nH]c2=O)cc1 | . | . | 2.8µM | . | .
O=C(c1ccc(Cl)cc1)N1CCC2(Cc3ccccc3NC2=O)C1 (stereo not given) | ? | . | ? | . | .
CCOc1ccc(C(=O)NC2CCN(c3cc(-c4ccccc4)[nH]n3)CC2)cc1OCC | ? | . | . | . | .
CCc1cccc(NC(=O)Cn2c(-c3cccc(Cl)c3)nc(C)c(CCO)c2=O)c1 | 39.8µM | . | ? | . | .
SMILES | HEK293 tox | GPT2 inhibitor | 3T3 cytotox | NPR1 antag | FLuc inh
O=C(Nc1ccc(CN2CCOCC2)cc1)c1ccc(-c2cccc(Cl)c2)o1 | / | . | / | / | /
COc1ccc(CN2CCOc3nc(-c4cc(F)cc(F)c4)ncc3C2=O)cc1 | ? | . | ? | . | .
CC1=C[C@@H](CC#N)[C@H](C(C)C)C[C@H]1CC(=O)N(C)Cc1cccnc1 | ? | . | . | . | .
CCCOCCCNC(=O)c1c(C)noc1-c1ccc(C(C)(C)C)cc1 | 35µM | ? | ? | . | .
Cc1ccccc1C(=O)N1CC(N2C(=O)c3c(c(C)nn3-c3ccccc3)C2C(C)C)C1 (stereo not given) | 50µM | / | ? | / | /
COc1cccc(CNC(=O)c2ccc3nc(-c4cccc(C)n4)oc3c2)c1 | ? | . | ? | / | /
COc1ccc2[nH]c(C[C@@H]3C[C@@H](C(C)C)[C@H](CNC(=O)c4cccnc4)C=C3C)nc2n1 | 56.2µM | . | ? | . | .
Cc1ccc(C2Cn3nnc(C(=O)N4CCC(C(=O)NCCC5=CCCCC5)CC4)c3CO2)cc1 (stereo not given) | . | . | . | . | 10µM
COC[C@@H]1CN(Cc2cccc(OC)c2OC)C[C@H]1c1ccncc1 | 39.8µM | . | ? | . | .
O=C(c1ccccc1)N1CCC(C(=O)N2CCC(N3CCOCC3=O)CC2)CC1 | . | . | . | / | /
Cc1ccc(NC(=O)Nc2ccc(C)n(CC(=O)Nc3ccc4c(c3)OCO4)c2=O)cc1 | . | . | . | . | ?
COc1ccc(CN2C[C@H](O)C[C@H]2c2nc(-c3cccc(C)c3)no2)c2ccccc12 | 100µM | . | 79.4µM | . | 20µM
CSc1ccc(NC(=O)c2cc3c(N4CCSCC4)nc(C)cn3n2)cc1 | ? | . | ? | . | .
COc1ccc(-c2cc(N3CCCC(NC(=O)c4ccc(C)nc4)C3)n[nH]2)cc1 (stereo not given) | . | ? | ? | . | 35.5µM
O=C(NC1CC1)c1ccc2nc(-c3ccnc(Cl)c3)oc2c1 | . | . | ? | / | /
Cc1ccccc1N1CCN(C(=O)c2cc3c(s2)CCN(C(=O)c2ccccc2)C3)CC1 | . | . | . | . | .
COc1cccc(C(O)c2nc(C(=O)Nc3nc(C)cs3)c(C)o2)c1 (stereo not given) | ? | . | ? | 18µM | ?
CSCCNC(=O)c1cc(-c2cccc(C(F)(F)F)c2)c2cccn2n1 | ? | . | ? | / | /
O=C(NCC(F)F)c1cc(-c2cccc(C(F)(F)F)c2)c2cccn2n1 | 35µM | . | ? | / | /
O[C@H]1[C@H](NCc2ccc(OC(F)(F)F)cc2)[C@H]2CO[C@H](O2)[C@@H]1N1CCOCC1 | . | ? | . | . | .
COC(=O)CC(=O)N1CCC(C(=O)N2CCC(N3Cc4cccn4C3=O)CC2)CC1 | . | . | . | / | /
Cc1ccc(Nc2ccnc(N3CCCC(C(=O)NC4CC4)C3)n2)cc1 (stereo not given) | ? | . | ? | / | /
COCCNC(=O)CCC1CCN(C(=O)c2ccccc2Cl)CC1 | . | . | . | . | 32µM
Cc1noc(C)c1CN1CCNc2cc(-c3ccccc3)ncc2C1 | ? | . | ? | . | 63µM
CN1C[C@@H](NC(=O)c2ccccn2)C[C@H]1c1nc(-c2ccc(OC(F)(F)F)cc2)no1 | 79µM | . | ? | . | .
CCCCOC(=O)N1C[C@@H](CO)[C@@H]2Oc3c(C)cccc3[C@@H]21 | ? | / | 40µM | / | /
CC(C)N1CCC(N2CCCC(N3CCN(c4cccc(C(F)(F)F)c4)CC3)C2)CC1 (stereo not given) | 20µM | . | ? | . | .
CN(C(=O)c1cc(-c2cc(Cl)cc(Cl)c2)nc2c1cnn2C)c1ccccc1 | 40µM | / | ? | / | /
